Results reported in PubChem BioAssay (NCATS).
Results filed as inconclusive are left out. Calls of active or inactive are those of the source. Unless noted, the call rests on the fitted dose curve; in most records, active means well fitted curve in the direction sought with a large enough effect; inconclusive means small, poorly fitted or top-dose-only effect, or another doubt; inactive means no such curve, though single readings can be large; an effect the other way counts as inactive or inconclusive.

Columns and labels:
[1] = qHTS for Inhibitors of Cell Surface uPA Generation: Validation Assay (AID 493164);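 further: RAW 264.7 macrophage cells exposed to compound for 18 h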
In short: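 RAW 264.7, 4000 cells/well, o/n plating; cpd 7-pt 1:5 dilution 2.45 nM–38.3 uM final; 18 h, 37 C/5% CO2; ATP-Lite, 5 s luminescence exposure.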

[2] = molecular target: Galactokinase (Homo sapiens) (UniProt P51570); assay: qHTS Validation Assay for Inhibitors of Human Galactokinase (GALK) (AID 493189)
In short: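 GALK (5 nM) with 35 uM ATP and 100 uM galactose in HEPES pH 8.0 with MgCl2, NaCl, DTT and BSA. Reaction ran 1 h at room temperature. Residual ATP read by Kinase-Glo Plus luminescence.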

[3] = Validation screen for small molecules that induce DNA re-replication in SW480 colon adenocarcinoma cells (AID 504364)
In short: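 Cells are treated 48 hr with test compound, stained 40 min with Hoechst at 37 C, and scanned for nuclear fluorescence; compounds inducing re-replication increase nuclei with elevated intensity.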

[4] = molecular target: Peptidyl-prolyl cis-trans isomerase NIMA-interacting 1 (Homo sapiens) (UniProt Q13526); assay: qHTS Validation Assay to Find Inhibitors of Pin1 (AID 504536; active means well fitted inhibition curve with a large enough effect in the polarisation, with a control signal flat, not every such curve was filed as active; the % refers to the polarisation)
In short: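 Fluorescence polarization competition: compounds (titration) displace HiFluor-488-labeled Pin1-1b peptide from Pin1 (0.3 uM final) in pH 7.5 HEPES buffer with DTT, 10 min at room temperature; %Activity normalized to no-enzyme wells, curves fitted.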

[5] = molecular target: Phosphoglycerate kinase, glycosomal (Trypanosoma brucei brucei) (UniProt P07378); assay: qHTS Validation Assay to Find Inhibitors of Phosphoglycerate Kinase (AID 504547)
In short: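 Substrate/PGK mix plus compound; reaction started with GAPDH (100nM final) to form 1,3-BPG; 60 min RT; Kinase-Glo Plus 10 min; luminescence. TEA 100mM pH 7.6, MgCl2 5mM, Tween-20 0.01%.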

[6] = molecular target: phosphoglycerate mutase (Leishmania major) (UniProt Q4Q090); assay: qHTS Validation Assay to Find Inhibitors of Phosphoglycerate Mutase (AID 504548);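 further: end-point luminescence from Kinase-GloPlus after the PGAM reaction; series mostly up to about 58 µM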
In short: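 L. major PGAM (1.25nM final) was added to substrate buffer and pinned compound, incubated 45 minutes at room temperature, then Kinase-GloPlus added; luminescence read after 10 minutes. Buffer: 100 mM TEA pH 7.6, 5 mM MgCl2, 0.01% Tween-20.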

[7] = Inducers of the Endoplasmic Reticulum Stress Response (ERSR) in human glioma: Validation (AID 504836)
In short: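 Stably transfected U87-MG human glioma cells carrying a GRP78-based luminescent sensor were seeded at 1000 cells/well, pin-dosed with compounds and incubated 16 h. Luciferase reagent was then added, and end-point luminescence was read after 10 min at room temperature.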

[8] = molecular target: Ubiquitin carboxyl-terminal hydrolase 1 (Homo sapiens) (UniProt O94782); assay: Inhibitors of USP1/UAF1: Pilot qHTS (AID 504865);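 further: rhodamine fluorescence freed from ubiquitin-rhodamine substrate followed over time; top concentration of the series differs between compounds; nearly all actives have a fitted effect of over 35% in size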
Ubiquitin carboxyl-terminal hydrolase 1 (Homo sapiens), sequence (O94782 whole entry, looked up): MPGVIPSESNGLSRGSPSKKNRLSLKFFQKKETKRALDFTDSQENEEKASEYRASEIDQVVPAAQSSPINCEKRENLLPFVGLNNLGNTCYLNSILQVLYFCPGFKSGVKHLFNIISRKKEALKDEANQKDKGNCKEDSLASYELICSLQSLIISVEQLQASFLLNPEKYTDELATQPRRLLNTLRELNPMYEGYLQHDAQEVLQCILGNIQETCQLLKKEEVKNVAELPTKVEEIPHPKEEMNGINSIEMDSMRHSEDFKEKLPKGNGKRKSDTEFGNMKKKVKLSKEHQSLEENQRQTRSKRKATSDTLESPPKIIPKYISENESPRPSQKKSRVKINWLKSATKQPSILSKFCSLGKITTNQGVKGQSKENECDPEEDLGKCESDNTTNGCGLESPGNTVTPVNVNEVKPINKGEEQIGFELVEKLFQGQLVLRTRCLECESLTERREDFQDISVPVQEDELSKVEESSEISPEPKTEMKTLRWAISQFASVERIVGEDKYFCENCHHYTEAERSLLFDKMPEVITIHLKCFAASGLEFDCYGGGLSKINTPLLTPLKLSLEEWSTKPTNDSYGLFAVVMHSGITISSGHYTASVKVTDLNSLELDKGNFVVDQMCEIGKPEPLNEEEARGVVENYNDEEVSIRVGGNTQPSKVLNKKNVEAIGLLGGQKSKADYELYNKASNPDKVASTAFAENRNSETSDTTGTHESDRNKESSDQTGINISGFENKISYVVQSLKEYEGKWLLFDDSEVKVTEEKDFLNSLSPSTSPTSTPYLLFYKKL
In short: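 USP1/UAF1 complex at 1 nM preincubated 15 min at room temperature with compound, then Ub-Rho substrate added at 150 nM final. Fluorescence (480/540 nm) read kinetically in 50 mM HEPES pH 7.8, 0.5 mM EDTA, 1 mM TCEP, 0.1 mg/ml BSA, 0.01% Tween-20.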

[9] = qHTS for Inhibitors of ATXN expression: Validation of Cytotoxic Assay (AID 588349);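 further: cells exposed to compound for 72 hr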
In short: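 HEK293, compound dose series, 72 hr / 37 degrees C; viability via CellTiter Glo (intracellular ATP).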

[10] = qHTS for Inhibitors of ATXN expression: Validation (AID 588378); further: series mostly up to about 57 µM; nearly all actives have a fitted effect of over 75% in size
In short: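 HEK293 cells carrying ATXN2-firefly luciferase reporter, treated with compound 24 h at 37 °C. Viability read first by CellTiter-Fluor (405/525 nm), then reporter expression by Bright-Glo luminescence; controls were a known ATXN2 expression inhibitor and a luciferase inhibitor.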

[11] = molecular target: Voltage-gated inwardly rectifying potassium channel KCNH2 (Homo sapiens) (UniProt Q12809); assay: qHTS Assay for Small Molecule Inhibitors of the Human hERG Channel Activity (AID 588834);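 further: top concentration of the series differs between compounds; lower thallium flux fluorescence means stronger hERG block; nearly all actives have a fitted effect of over 50% in size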
In short: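 U2OS cells BacMam-transduced with hERG, 2000 cells/well, compound ~10 min at 37 °C before stimulation buffer. FluxOR thallium flux fluorescence read kinetically on FDSS; decrease indicates block; AC50 from Hill fits.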

[12] = molecular target: Glutaminase kidney isoform, mitochondrial (Homo sapiens) (UniProt O94925); assay: qHTS for Inhibitors of Glutaminase (GLS): LOPAC Validation (AID 624146);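 further: glutamate product detected by oxidase and peroxidase coupled Amplex red fluorescence gain; series mostly up to about 46 µM; nearly all actives have a fitted effect of over 60% in size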
In short: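 hKGA in 45 mM KH2PO4 (pH 8.2), 0.02% Tween-20 with compound, then 1mM L-Glutamine (stock as added) plus glutamate oxidase/HRP/Amplex red coupling mix. Fluorescence read initially and after 30 min at RT; signal change reflects glutamate formation.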

[13] = qHTS of Trypanosoma Brucei Inhibitors: LOPAC Validation (AID 624147)
In short: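 TbPYK + substrate in 50 mM TEA pH 7.2, 100 mM KCl, 10 mM MgCl2, 0.05% BSA, 0.01% Tween-20; cpd pinned; ADP 130 uM final; 45 min RT; Kinase-Glo Plus 10 min; luminescence endpoint.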

[14] = molecular target: Glucagon-like peptide 1 receptor (Homo sapiens) (UniProt P43220); assay: qHTS of GLP-1 Receptor Agonists: LOPAC Validation (AID 624148);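 further: higher luminescence signal means agonism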
In short: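 HEK293 cells stably co-expressing a cAMP-responsive luciferase reporter and a hypersensitive GLP-1R were plated 12 h at 37 °C and exposed to compounds for 4-6 hr at 37 °C, 5% CO2. Luminescence was read 12 min after adding detection reagent.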

[15] = qHTS of Nrf2 Activators: LOPAC Validation (AID 624149)
In short: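 ARE reporter activation measured in AREc32 firefly luciferase cells after 24 hr compound exposure; Steady-Glo luminescence.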

[16] = HTS Assay for Allosteric Antagonists of the Human D2 Dopamine Receptor: Hit Validation in HTRF (AID 624455);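 further: stable D1 dopamine receptor cell line scored for blocking the D1 response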
In short: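 Signal from an HTRF read-out in D1-expressing stable cells gave hit activity as inhibition of the D1 response.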

[17] = molecular target: Arylsulfatase A (Homo sapiens) (UniProt P15289); assay: qHTS screen for enhancers of Arylsulfatase A (ASA1): LOPAC Validation Assay (AID 720538)
In short: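 SV40-transformed fibroblasts from an MLD patient (ASA-I179S) were treated with compound for 48 h at 37 C. They were then lysed with 0.5 mM pNCS substrate (final) for 14 h at room temperature and stopped with NaOH; signal read by fluorescence (Ex 525/Em 598 nm), with increase denoting enhanced activity.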

[18] = qHTS for compounds that reverse cellular toxicity of Amyloid beta (A-beta) peptide in yeast: LOPAC Validation Assay (AID 720559)
In short: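 Yeast expressing toxic A-beta grown with pinned compounds at 30 C for 48 hr. Growth measured as absorbance at 600 nm; data normalized to DMSO and to an equimolar FeCl3/clioquinol mixture as positive control.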

[19] = qHTS for Activators of Parkin Expression: LOPAC Validation Assay (NLuc Reporter) (AID 720572)
In short: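 Neuronal line stably carrying a FLuc/NLuc coincidence reporter under the Parkin promoter, seeded 24 h, then dosed in 7-point series for 24 h at 37 C. NLuc luminescence read after FLuc; normalized to DMSO and positive control (100%).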

[20] = qHTS for Activators of Parkin Expression: LOPAC Validation Assay (FLuc Reporter) (AID 720573)
In short: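 Neuronal cell line stably expressing FLuc/NLuc coincidence reporter under the Parkin promoter, 1,500 cells/well, dosed 24 h after seeding in 7-point series for 24 h at 37 C. FLuc luminescence read; normalized to DMSO and positive control (100%).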

[21] = molecular target: T1, Hexokinase-4 (Homo sapiens) + Glucokinase regulatory protein (Homo sapiens) (UniProt P35557+Q14397); assay: qHTS assay for inhibitors of recombinant human GCK-GKRP interaction: Diaphorase-coupled assay (AID 743205)
T1 sequence (P35557 whole entry, looked up): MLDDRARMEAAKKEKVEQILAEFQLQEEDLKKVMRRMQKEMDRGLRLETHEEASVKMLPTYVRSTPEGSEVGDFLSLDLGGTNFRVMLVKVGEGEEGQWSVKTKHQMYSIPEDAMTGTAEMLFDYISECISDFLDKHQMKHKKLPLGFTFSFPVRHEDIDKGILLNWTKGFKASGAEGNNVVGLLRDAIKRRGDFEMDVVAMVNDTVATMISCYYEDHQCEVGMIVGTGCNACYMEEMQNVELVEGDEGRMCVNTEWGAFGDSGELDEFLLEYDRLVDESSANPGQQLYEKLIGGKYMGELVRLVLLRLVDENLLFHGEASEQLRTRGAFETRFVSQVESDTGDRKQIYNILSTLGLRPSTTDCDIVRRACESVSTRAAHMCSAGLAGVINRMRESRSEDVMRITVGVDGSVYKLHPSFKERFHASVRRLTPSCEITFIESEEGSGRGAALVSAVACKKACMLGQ
T1 sequence (Q14397 whole entry, looked up): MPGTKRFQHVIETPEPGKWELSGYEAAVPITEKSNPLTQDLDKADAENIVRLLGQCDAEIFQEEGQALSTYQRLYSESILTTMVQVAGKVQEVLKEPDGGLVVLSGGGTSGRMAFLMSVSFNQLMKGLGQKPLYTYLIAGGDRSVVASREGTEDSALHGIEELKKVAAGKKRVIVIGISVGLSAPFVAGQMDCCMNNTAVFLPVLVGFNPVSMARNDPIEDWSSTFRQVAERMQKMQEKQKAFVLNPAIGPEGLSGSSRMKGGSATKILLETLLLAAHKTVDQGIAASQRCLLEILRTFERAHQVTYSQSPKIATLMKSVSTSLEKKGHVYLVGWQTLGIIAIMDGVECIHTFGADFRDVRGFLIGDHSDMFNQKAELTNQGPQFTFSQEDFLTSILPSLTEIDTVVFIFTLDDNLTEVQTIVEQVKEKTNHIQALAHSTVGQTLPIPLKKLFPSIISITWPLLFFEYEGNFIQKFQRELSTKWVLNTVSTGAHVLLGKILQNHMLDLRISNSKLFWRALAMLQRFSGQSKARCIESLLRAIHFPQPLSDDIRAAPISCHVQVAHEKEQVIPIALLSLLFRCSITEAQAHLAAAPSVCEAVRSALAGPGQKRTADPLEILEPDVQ
In short: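 Compounds pre-incubated 20 min with substrate, then 10 nM GST-GCK with 10 nM FLAG-GKRP added. GCK activity coupled via G6PDH and diaphorase to resorufin (5 mM glucose, 0.4 mM ATP, 0.15 mM NADP+, pH 7.6), read kinetically over 30 minutes at Ex 525/Em 590 nm.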

[22] = molecular target: T1, Hexokinase-4 (Homo sapiens) + Glucokinase regulatory protein (Homo sapiens); assay: qHTS assay for inhibitors of recombinant human GCK-GKRP interaction: ADP-Glo assay (AID 743206)
In short: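 GST-GCK and FLAG-GKRP (15 nM each in the dispensed mix, with 2 uM S6P) react with 0.4 mM ATP and 5 mM glucose (final) in Hepes pH 7.6 for 60 min at room temperature. ADP is measured by ADP-Glo luminescence.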

[23] = molecular target: T1, Hexokinase-4 (Homo sapiens) + Glucokinase regulatory protein (Homo sapiens); assay: qHTS assay for inhibitors of recombinant human GCK-GKRP interaction: HTRF assay (AID 743207)
In short: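 HTRF binding of 5 nM GST-GCK and 5 nM FLAG-GKRP with 2 uM S6P in pH 7.1 Hepes buffer (MgCl2, KCl, DTT, Tween 20, BSA). Anti-FLAG XL665 and anti-GST donor added, 60 min at room temperature; 665/615 nm read, normalized to with- and without-GCK controls.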

[24] = Natriuretic polypeptide receptor (hNpr1) antagonism - Pilot counterscreen GloSensor control cell line (AID 1347045; calls by dose curve; further: series mostly up to about 38 µM)
In short: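 This counterscreen uses HEK293 cells expressing the GIP/pGS-40F cGMP biosensor. Compound-treated cells are challenged with 50 uM sodium nitroprusside, and the luciferase signal is compared before and after stimulation.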

[25] = molecular target: Atrial natriuretic peptide receptor 1 (Homo sapiens) (UniProt P16066); assay: Natriuretic polypeptide receptor (hNpr1) antagonism - Pilot screen (AID 1347049; calls by dose curve;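 further: agonist-evoked cGMP luminescence read 20 min after hNppA addition; series mostly up to about 58 µM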)
Atrial natriuretic peptide receptor 1 (Homo sapiens), sequence (P16066 whole entry, looked up): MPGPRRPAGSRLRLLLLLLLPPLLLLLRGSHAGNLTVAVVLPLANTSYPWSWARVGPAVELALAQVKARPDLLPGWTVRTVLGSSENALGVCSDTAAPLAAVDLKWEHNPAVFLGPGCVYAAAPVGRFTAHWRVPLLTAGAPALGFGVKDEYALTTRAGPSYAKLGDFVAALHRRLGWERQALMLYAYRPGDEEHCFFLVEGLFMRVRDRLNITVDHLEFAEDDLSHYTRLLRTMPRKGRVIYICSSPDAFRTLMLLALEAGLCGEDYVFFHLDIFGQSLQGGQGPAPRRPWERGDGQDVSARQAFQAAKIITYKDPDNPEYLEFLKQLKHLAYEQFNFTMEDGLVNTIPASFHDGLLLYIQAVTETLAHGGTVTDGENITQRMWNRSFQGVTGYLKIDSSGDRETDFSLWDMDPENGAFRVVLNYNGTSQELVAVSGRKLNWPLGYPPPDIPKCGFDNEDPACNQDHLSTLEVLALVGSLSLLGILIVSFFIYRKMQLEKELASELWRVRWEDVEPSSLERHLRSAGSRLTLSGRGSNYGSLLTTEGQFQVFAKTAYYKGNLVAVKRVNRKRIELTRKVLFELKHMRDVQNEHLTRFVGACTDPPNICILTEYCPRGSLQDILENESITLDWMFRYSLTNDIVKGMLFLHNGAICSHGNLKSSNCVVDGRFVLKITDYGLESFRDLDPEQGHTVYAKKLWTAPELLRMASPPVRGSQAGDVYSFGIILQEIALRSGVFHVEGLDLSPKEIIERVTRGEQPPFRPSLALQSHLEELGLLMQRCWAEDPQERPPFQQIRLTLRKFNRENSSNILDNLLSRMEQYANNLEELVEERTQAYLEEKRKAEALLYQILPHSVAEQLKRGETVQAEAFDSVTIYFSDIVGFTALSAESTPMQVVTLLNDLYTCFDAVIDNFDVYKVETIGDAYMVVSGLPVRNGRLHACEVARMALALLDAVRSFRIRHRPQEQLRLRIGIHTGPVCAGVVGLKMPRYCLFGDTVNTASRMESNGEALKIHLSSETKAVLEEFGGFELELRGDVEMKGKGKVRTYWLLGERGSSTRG
In short: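 HEK293 cells co-expressing hNpr1 and the GloSensor pGS-40F cGMP luciferase sensor were preloaded with 2% GloSensor reagent for 2 h. Compounds were added for 30 min at room temperature, then cells were stimulated with 0.1 nM hNppA for 20 min before luminescence readout.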

[26] = molecular target: Atrial natriuretic peptide receptor 2 (Homo sapiens) (UniProt P20594); assay: Natriuretic polypeptide receptor (hNpr2) antagonism - Pilot subtype selectivity assay (AID 1347050; calls by dose curve)
In short: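 cGMP-sensor HEK293/hNpr2 cells; 2% GloSensor reagent 2 h RT; compounds 30 min; baseline luminescence read; 1 nM hNppC agonist 20 min RT; final luminescence read by CCD camera. Antagonism = reduced post-agonist signal.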

[27] = molecular target: Parathyroid hormone/parathyroid hormone-related peptide receptor (Homo sapiens) (UniProt Q03431); assay: qHTS for PTHR1 Agonists: Optimization Screen against the NCGC LOPAC library (AID 1347079);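 further: GloSensor cAMP luminescence in HEK-293 GP2 cells expressing human PTHR1 with IBMX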
Parathyroid hormone/parathyroid hormone-related peptide receptor (Homo sapiens), sequence (Q03431 whole entry, looked up): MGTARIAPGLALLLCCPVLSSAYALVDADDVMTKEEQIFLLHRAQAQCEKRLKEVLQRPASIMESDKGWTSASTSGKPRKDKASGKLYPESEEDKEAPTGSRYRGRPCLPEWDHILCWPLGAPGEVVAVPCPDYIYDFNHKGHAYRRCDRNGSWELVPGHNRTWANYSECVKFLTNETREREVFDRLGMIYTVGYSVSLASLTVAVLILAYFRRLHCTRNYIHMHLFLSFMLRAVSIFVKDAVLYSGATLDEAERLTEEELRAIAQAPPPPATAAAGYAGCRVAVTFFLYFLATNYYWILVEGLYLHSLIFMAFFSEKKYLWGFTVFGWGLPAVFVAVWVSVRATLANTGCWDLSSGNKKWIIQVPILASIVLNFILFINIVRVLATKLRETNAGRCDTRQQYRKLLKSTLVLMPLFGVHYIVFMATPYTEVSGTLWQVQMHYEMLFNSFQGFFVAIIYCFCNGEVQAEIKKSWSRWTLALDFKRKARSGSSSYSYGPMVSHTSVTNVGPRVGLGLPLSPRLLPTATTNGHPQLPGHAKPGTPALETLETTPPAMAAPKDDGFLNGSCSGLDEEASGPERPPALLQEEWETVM
In short: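 Compounds were tested across a qHTS titration. PTHR1-expressing GP2 cells report cAMP rises via GloSensor luminescence after 1 hr compound exposure at 37C with IBMX present.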

[28] = qHTS for Inhibitors of the Functional Ribonucleoprotein Complex (vRNP) of Lassa (LASV) Arenavirus: LASV Primary Screen - GLuc reporter signal (AID 1347082; calls by dose curve; tested in HEK293 reporter line; further: series mostly up to about 57 µM; nearly all actives have a fitted effect of over 60% in size)
[29] = qHTS for Inhibitors of the Functional Ribonucleoprotein Complex (vRNP) of Lassa (LASV) Arenavirus: Viability assay - alamar blue signal for LASV Primary Screen (AID 1347083; calls by dose curve; tested in HEK293 reporter line; further: series mostly up to about 57 µM; nearly all actives have a fitted effect of over 80% in size)
[30] = qHTS for Inhibitors of the Functional Ribonucleoprotein Complex (vRNP) of Lymphocytic Choriomeningitis Arenaviruses (LCMV): Viability assay - alamar blue signal for LCMV Primary Screen (AID 1347085; calls by dose curve; tested in HEK293 reporter line; further: series mostly up to about 57 µM; nearly all actives have a fitted effect of over 80% in size)
[31] = molecular target: Lysine-specific demethylase 5B (Homo sapiens) (UniProt Q9UGL1); assay: Optimization screen for KDM5B Histone Demethylases FDH coupled qHTS against the LOPAC library (AID 1347166)
Lysine-specific demethylase 5B (Homo sapiens), sequence (Q9UGL1 whole entry, looked up): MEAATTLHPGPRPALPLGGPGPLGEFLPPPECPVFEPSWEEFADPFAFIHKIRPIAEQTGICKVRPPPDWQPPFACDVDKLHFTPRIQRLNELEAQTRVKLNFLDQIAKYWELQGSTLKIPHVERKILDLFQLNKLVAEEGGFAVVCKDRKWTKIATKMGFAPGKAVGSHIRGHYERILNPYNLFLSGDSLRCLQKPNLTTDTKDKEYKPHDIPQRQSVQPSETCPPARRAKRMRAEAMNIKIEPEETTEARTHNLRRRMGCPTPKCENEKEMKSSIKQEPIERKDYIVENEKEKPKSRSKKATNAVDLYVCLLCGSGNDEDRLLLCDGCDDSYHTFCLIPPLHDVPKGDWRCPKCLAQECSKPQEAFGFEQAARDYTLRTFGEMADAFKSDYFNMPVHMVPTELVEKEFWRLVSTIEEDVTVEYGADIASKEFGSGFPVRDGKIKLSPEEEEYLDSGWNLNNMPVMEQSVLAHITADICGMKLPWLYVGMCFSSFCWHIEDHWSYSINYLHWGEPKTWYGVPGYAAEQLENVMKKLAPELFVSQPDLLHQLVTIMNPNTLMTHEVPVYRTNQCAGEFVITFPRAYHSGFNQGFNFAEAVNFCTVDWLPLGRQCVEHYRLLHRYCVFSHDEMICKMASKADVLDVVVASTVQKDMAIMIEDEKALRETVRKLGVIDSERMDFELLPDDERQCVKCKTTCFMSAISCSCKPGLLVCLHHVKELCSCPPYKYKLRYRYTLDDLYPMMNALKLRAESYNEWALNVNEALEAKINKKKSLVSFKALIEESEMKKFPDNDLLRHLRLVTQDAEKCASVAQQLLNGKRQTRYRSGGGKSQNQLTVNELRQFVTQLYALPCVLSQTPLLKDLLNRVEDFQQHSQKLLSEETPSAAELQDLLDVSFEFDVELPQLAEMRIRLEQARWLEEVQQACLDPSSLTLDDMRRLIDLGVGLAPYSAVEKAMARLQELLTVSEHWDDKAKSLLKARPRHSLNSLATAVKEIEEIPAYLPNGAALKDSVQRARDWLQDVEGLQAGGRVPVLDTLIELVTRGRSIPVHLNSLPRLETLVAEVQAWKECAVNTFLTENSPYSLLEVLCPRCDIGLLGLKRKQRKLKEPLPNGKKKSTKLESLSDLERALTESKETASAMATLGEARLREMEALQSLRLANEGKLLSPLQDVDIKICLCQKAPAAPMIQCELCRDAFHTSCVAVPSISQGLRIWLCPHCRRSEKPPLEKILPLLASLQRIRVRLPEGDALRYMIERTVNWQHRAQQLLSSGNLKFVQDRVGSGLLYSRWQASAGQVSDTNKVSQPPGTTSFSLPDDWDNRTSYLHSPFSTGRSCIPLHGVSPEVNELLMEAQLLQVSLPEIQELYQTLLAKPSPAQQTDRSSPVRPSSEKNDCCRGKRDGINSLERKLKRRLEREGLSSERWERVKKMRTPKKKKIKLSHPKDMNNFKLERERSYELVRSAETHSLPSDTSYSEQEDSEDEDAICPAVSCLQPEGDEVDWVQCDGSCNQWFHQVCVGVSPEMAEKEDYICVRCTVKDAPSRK
In short: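 KDM5BDeltaAP (200nM final) preincubated 10 min with compound, then 12.5uM H3K4Me3, 25uM a-ketoglutarate, ascorbate, Fe(II), NAD+ and FDH added; 50mM HEPES pH 7.5, 0.01% Tween-20. NADH fluorescence (340/450 nm) change over 30 min, room temperature.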

[32] = Validation qHTS assay for inhibitors of Activation Induced Cytidine Deaminase (AID): UDG Counterscreen signal (AID 1347427)
In short: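 Counterscreen read of UDG activity (2 U/mL, 4/3x) in the FRET deamination format with AID (1 uM, 4/3x), DJC20/DJC23 substrates (250 nM, 4x), 4 h at room temperature. NaOH stop, fluorescence at 560 ex/665 em.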

[33] = molecular target: Single-stranded DNA cytosine deaminase (Homo sapiens) (UniProt Q9GZX7); assay: Validation qHTS assay for inhibitors of Activation Induced Cytidine Deaminase (AID): AID signal (AID 1347429)
In short: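 In this coupled qHTS, AID deaminates a FRET-labelled ssDNA substrate in the presence of UDG over 4 hr at room temperature. Compounds span up to 114 uM final.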

[34] = Primary qHTS for inhibitors of La Crosse Virus (LACV) - induced cell death in SH-SY5Y cells (AID 1508616);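 further: top concentration of the series differs between compounds; higher means more rescue of cells from virus-induced death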
In short: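 Readout was luminescence from ATPLite 1step added after a 6-day LACV infection (0.01 MOI) of SH-SY5Y cells that had received pin-transferred compound 24 hr after seeding.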

[35] = Primary qHTS for small molecule stabilizers of the endoplasmic reticulum resident proteome: Secreted ER Calcium Modulated Protein (SERCaMP) assay (AID 1508630)
In short: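 GLuc-SERCaMP-expressing SH-SY5Y cells, pretreated 16 h with compound, are challenged with thapsigargin to empty ER calcium stores; after 4 h, coelenterazine is added directly to the medium and luminescence is imaged.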

Measured: Potency

O=[N+]([O-])c1ccc(O[C@@H]2O[C@H](CO)[C@@H](O)[C@H](O)[C@H]2F)c([N+](=O)[O-])c1
inactive: all assays above
